Bioassay records deposited in PubChem BioAssay by several laboratories.
AI-2 QS mod: modulates the Vibrio harveyi AI-2 quorum sensing system | Vibrio harveyi JMH597 AI-2 luminescence/OD600 ratio, 9 h; active compounds read low; strain lacks LuxN and CqsS sensors; 0 = neutral-control median | activity change, % at 7.5 µM | 0.4% of 300,000 active | AID 2094; in the data active = activity change below about -75%, passing the limit was not always enough;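 note: luminescence divided by OD600 gain over 9 h not by final OD600 alone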
PG9 binder: binds the HIV-1 gp120 antibody PG9; TR-FRET gp120-PG9 antibody binding; inhibition, % at 6.7 µM; 0.43% of 360,000 active; AID 624416; in the data active = inhibition above about 8.5%
HSP90 inh: blocks HSP90-mediated luciferase refolding in reticulocyte lysate | Rabbit reticulocyte lysate, luciferase refolding luminescence, 3 h | inhibition, % at 5.6 µM | 0.91% of 290,000 active;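 active = inhibition above the screen-wide mean plus 3 SD, computed separately per campaign, cut at about 16% in these data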;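 note: 0% = DMSO wells and 100% = 60 µM geldanamycin wells; inhibitors lower the luminescence because luciferase stays unfolded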
HSF1 inh: HSF1 inhibition; 0.77% of 300,000 active; NIH3T3-HGL HSE-luciferase, MG132-induced, luminescence 8 h; active compounds read low; AID 2098; activity change, negative = inhibition, % at 7.5 µM (by protocol);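 active = more than half of replicate wells show activity change below -50%, luminescence cut by over half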;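 note: luciferase reports HSF-1 transcriptional activity via heat shock element; 0% = median of DMSO wells and -100% = zero luminescence signal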
GAA850 FXN act: increases GAA850 frataxin promoter reporter activity | activation, % at 6 µM | 0.56% of 360,000 active | HEK293 lucGAA850 FXN promoter luciferase reporter, 24 h; percent of 10 µM SAHA response;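 active = activation above the average of all compounds screened plus 3 SD, cutoff fixed separately per campaign, cut at about 7.5% in these data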;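 note: 0% = DMSO wells and 100% = 10 µM SAHA wells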
SMARCA2 activ: increases SMARCA2 function in MMTV reporter cells. activation, % at 9.1 µM. 1% of 370,000 active. MG213 cells, MMTV-luciferase reporter, dexamethasone, overnight; in the data active = activation above about 7.8%;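 note: 0% = vehicle wells and 100% = reference activator wells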
PG9 binder conf: confirmation of small molecules binding HIV-1 gp120 antibody PG9; shares compounds with PG9 binder; TR-FRET PG9 antibody binding, biochemical; inhibition, % at 6.7 µM; 90% of 1,500 active; AID 651571; in the data active = inhibition above about 9%
PGV04 counter: counter-screen for PG9 binders: binding control antibody PGV04; AID 651604; 95% of 1,500 active; inhibition, % at 6.7 µM; TR-FRET PGV04 antibody-gp120 binding, biochemical; shares compounds with PG9 binder; in the data active = inhibition above about 9.5%
PG9 bind DR: small molecules binding HIV-1 gp120 antibody PG9 | shares compounds with PG9 binder | TR-FRET PG9 antibody-gp120 binding inhibition | IC50, µM | 95 tested, under 10 active | AID 651848; in the data active = IC50 below about 10 µM
PGV04 DR counter: PGV04 binding, dose response counter-screen; shares compounds with PG9 binder; TR-FRET binding to control antibody PGV04; IC50, µM; 20% of 95 active
PG126 DR counter: PG126 binding, dose response counter-screen | IC50, µM | shares compounds with PG9 binder | 20% of 95 active | TR-FRET binding to antibody PG126, counterscreen | AID 651939
Starred values were filed as active, the others as inactive; i = inactive; . = no result shown. A selection: hits, their analogues and other compounds. The true share with any hit is near 3.4%. Cut-off read from the data, not from the text of the source, unless noted: active = IC50 below about 9 µM; inactive = the rest.

SMILES	AI-2 QS mod	PG9 binder	HSP90 inh	HSF1 inh	GAA850 FXN act	SMARCA2 activ	PG9 binder conf	PGV04 counter	others
COc1ccc2c(-c3ccccc3)cc(SCC(=O)NC(N)=O)nc2c1	15.9	17.1*	0.8	.	0.6	-1.1	28.1*	64.9*
Cc1nnsc1S(=O)c1ccc(Cl)cc1 (stereo not drawn)	3.5	-1.5	-4.5	3.0	-1.4	-3.1	.	.
O=C(/C=C(\Nc1cc(Cl)c(F)c(Cl)c1)c1ccccc1)c1ccccc1	.	0.0	.	.	.	-3.5	.	.
Cc1nc(SCCc2nc3ccccc3[nH]2)c2oc3ccccc3c2n1	.	28.8*	.	.	2.6	-0.1	10.8*	13.4*
COC(=O)c1ccc2c(c1)C(=O)/C(=C/c1ccc(C)cc1)O2	11.2	-0.8	-1.6	8.5	-1.2	-0.5	.	.
O=C(NCC(c1ccc(F)cc1)N1CCOCC1)c1ccc(OCc2ccccc2)cc1 (stereo not drawn)	.	17.2*	.	.	-0.9	3.3	16.7*	21.7*
Cc1cccc(C)c1NC(=O)CSc1cc(C(=O)c2nccn2C)c2ccccc2n1	16.7	14.0*	-1.4	-3.1	-4.2	-4.2	40.6*	57.6*
N#Cc1c(-c2ccco2)nc(SCc2ccc(F)cc2)[nH]c1=O	31.5	32.6*	-0.2	26.3	-3.9	-1.3	32.8*	37.0*
O=C(CN1C(=O)N/C(=C\c2ccccc2OCc2ccc(C(=O)O)cc2)C1=O)Nc1ccc(F)cc1	33.7	-3.2	2.1	-4.5	0.6	-5.7	.	.
COc1ccc(S[C@]2(C(=O)N3CCCC3)CC(=O)N(c3ccsc3)[C@@H]2c2ccc(OC)cc2)cc1	.	.	.	.	.	-4.8	.	.
COC(=O)c1ccc(C2C(C(=O)c3cc4ccccc4o3)=C(O)C(=O)N2CCCN(C)C)cc1 (stereo not drawn)	5.1	18.6*	1.4	-2.4	0.0	-1.3	20.2*	29.0*
COc1ccc(Cl)cc1C(=O)NNC(=O)c1n[nH]c2ccccc12	.	10.1*	.	.	0.3	1.1	23.6*	31.5*
Brc1ccc(-c2nn3c(-c4ccco4)nnc3s2)o1	10.2	16.2*	-0.6	9.4	-1.4	-1.9	20.0*	37.3*
C=CCN=C1NC(c2ccccc2C(F)(F)F)C(C(=O)OC)=C(C)N1Cc1ccc(C(F)(F)F)cc1 (stereo not drawn)	.	-0.6	.	.	.	0.4	.	.
Cc1cccc(NC(=O)CSc2cccc[n+]2[O-])c1C	.	16.1*	.	.	0.3	-0.6	9.3*	11.2*
Brc1ccc(N2O[C@H]3C=C[C@@H]2C3)nc1	.	0.3	.	.	.	2.1	.	.
COCCSc1nnc(-c2cccnc2)n1Cc1ccccc1	.	.	.	.	.	-3.1	.	.
Cn1ccsc1=NC(=O)c1ccc(Cl)c([N+](=O)[O-])c1	3.3	1.9	-2.9	7.3	3.6	3.6	.	.
CC(OC(=O)c1cc(Br)ccc1O)C(=O)NCc1ccc2c(c1)OCO2 (stereo not drawn)	32.9	19.6*	.	-0.4	-1.4	-3.4	33.0*	68.5*
CC(=O)Nc1ccc(S(=O)(=O)Nc2nc3ccccc3nc2Cl)cc1	13.6	16.6*	-3.1	-13.3	-0.7	-0.1	25.3*	31.7*
Cc1[nH]n(-c2ccccc2)c(=O)c1N=Nc1ccccc1	9.7	-3.5	-1.0	25.4	3.0	1.6	.	.
COc1cc(/C=C2/SC(=S)N(CCC(=O)N3CCN(C)CC3)C2=O)cc(OC)c1OC	.	-5.2	.	.	-2.2	0.3	.	.
C=CCN1[C@@H](C)[C@H](c2ccccc2)Oc2cccc(NCCc3ccccc3)c2S1(=O)=O	.	-0.3	.	.	.	-5.5	.	.
Cc1nc(SCC(=O)NC(C)c2ccccc2)c2oc3ccccc3c2n1 (stereo not drawn)	30.7	14.7*	-1.7	14.0	-0.6	1.4	4.6	9.6*
C=CCN1C(=O)/C(=C2/Sc3ccc(OC)cc3N2C)SC1=Nc1cccc(O)c1	9.3	10.5*	0.1	-2.4	0.8	0.4	41.0*	58.8*
SMILES	AI-2 QS mod	PG9 binder	HSP90 inh	HSF1 inh	GAA850 FXN act	SMARCA2 activ	PG9 binder conf	PGV04 counter	others
COc1ccc(S(=O)(=O)N(C)C)cc1NC(=O)COC(=O)Cn1cnc2ccccc2c1=O	.	-1.6	.	.	-0.1	-3.6	.	.
Cc1cccc(C)c1N1CCN(C(=O)Nc2ccc3c(c2)OCCO3)CC1	14.9	-0.3	-4.7	-47.9	-4.0	-1.3	.	.
Cc1cc(NC(=O)CSc2nc(C(C)(C)C)nc3ccccc23)no1	34.1	36.4*	1.6	.	-5.1	-2.8	43.6*	54.7*
Cc1ccc(C(C)(C)C)cc1S(=O)(=O)Nc1nc2ccccc2nc1Cl	7.1	13.3*	-7.0	1.4	-0.8	-2.6	21.5*	24.6*
O=c1c2ccccc2nnn1Cc1ccco1	.	-3.1	.	.	.	-2.0	.	.
O=C(C1=C(O)C(=O)N(CCCN2CCOCC2)C1c1ccncc1)c1cc2ccccc2o1 (stereo not drawn)	9.7	.	4.9	-7.2	.	.	.	.
Cc1cccc(NC(=S)N=Nc2c(O)n(CN3CCOCC3)c3ccccc23)c1C	34.2	-0.9	1.9	-12.8	-1.9	0.3	.	.
COc1cc(OC)nc(Nc2nc(C(N)c3ccccc3)cs2)n1 (stereo not drawn)	.	-1.6	.	.	-3.1	0.1	.	.
O=C(CSc1ncnc2c1oc1ccccc12)Nc1cccc(Cl)c1	41.5	81.2*	-3.6	-16.4	0.8	-2.3	81.0*	94.0*
COc1ccc(/C=N/Nc2nnc(C)n2N)cc1OC(C)=O	10.4	-0.8	2.9	39.8	-0.4	7.8	.	.
CC(=O)c1c(C)[nH]c(C(=O)Nc2ccc(C)c(S(=O)(=O)N(C)C)c2)c1C	-0.3	-0.4	-4.3	12.9	5.2	4.8	.	.
CSc1ccc(C(=O)NC2CCSc3ccccc32)cc1 (stereo not drawn)	.	15.8*	-1.7	12.3	-0.2	-0.3	10.7*	10.1*	PG9 bind DR=>67;PGV04 DR counter=i;PG126 DR counter=i
O=C(Nc1ccc(F)cc1)c1ccc(COc2ccccc2)cc1	-5.1	9.6*	2.6	-6.1	0.3	1.5	46.4*	55.8*
COc1cc2[nH]c(=S)n(NC(=O)c3ccccc3)c(=O)c2cc1OC	3.1	15.8*	5.3	4.6	1.4	3.7	17.9*	15.8*	PG9 bind DR=>67;PGV04 DR counter=i;PG126 DR counter=i
